The supplement of paper PMC12350171
Counter-ions that a name gives are not always drawn. Unmarked numbers belong to inactive results.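 Rule for the calls: active = normalised median growth AUC below 0.1 of DMSO control; inactive = AUC 0.1 or higher.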

Tests used:
Test in all cases: growth AUC normalised to DMSO control (median) (fraction of control); higher = less growth inhibition, active = hit call of the paper
Conditions in all cases: 20 µM
[1] = system: P. vulgatus RND KO
Outline: (§1)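 For normalised area under the curve, growth curves were truncated at entry into stationary phase, integrated by the trapezoidal rule and divided against vehicle wells on the same plate. The curves came from strains passaged twice overnight without oxygen and then grown in mGAM in 96-well plates at a starting OD578 of 0.01. Each well held an approved-drug library compound at 20 μM with 1% DMSO, and OD578 was read hourly for 24 h in an anaerobic incubator. Values are medians of three biological replicates.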

[2] = system: P. vulgatus WT
Outline: as §1

[3] = system: S. enterica typhimurium WT
Outline: as §1

[4] = system: S. enterica typhimurium tolC KO
Outline: as §1
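Note: active when median AUC fell below 0.1.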

| SMILES | growth AUC normalised to DMSO control [1] | growth AUC normalised to DMSO control [2] | growth AUC normalised to DMSO control [3] | growth AUC normalised to DMSO control [4] |
| --- | --- | --- | --- | --- |
| COC(=O)[C@H](c1ccccc1Cl)N1CCc2sccc2C1 [Clopidogrel] | 0.999 | 0.996 | 1 | 0.914 |
| CCC(=O)c1ccc(O)cc1 [Paroxypropione] | 1 | 0.985 | 0.994 | 1 |
| O=C(O)Cc1ccccc1Oc1ccc(Cl)cc1Cl [Fenclofenac] | 0.992 | 1.05 | 1.02 | 1.02 |
| Cc1ccsc1C(=CCCN1CCC[C@@H](C(=O)O)C1)c1sccc1C [Tiagabine hydrochloride] | 0.999 | 0.984 | 1 | 1 |
| CS(=O)(=O)c1ccc([C@@H](O)[C@@H](CF)NC(=O)C(Cl)Cl)cc1 [Florfenicol] | 0.0099 (active) | 0.00788 (active) | 0.00248 (active) | 0.00279 (active) |
| C#CCN[C@@H]1CCc2ccccc21 [Rasagiline] | 0.989 | 0.96 | 1 | 0.982 |
| C[C@H]1[C@H](OC(=O)CCC(=O)O)O[C@@H]2O[C@@]3(C)CC[C@H]4[C@H](C)CC[C@@H]1[C@@]24OO3 [Artesunate] | 1.01 | 1 | 1 | 1.01 |
| O=c1[nH]c(=O)n([C@H]2C[C@H](O)[C@@H](CO)O2)cc1/C=C/Br [Brivudine] | 1.02 | 1.01 | 1 | 1.01 |
| N#C/C(=C1/SCC(c2ccccc2Cl)S1)n1ccnc1 (centres undefined) [Lanoconazole] | 1.04 | 1.08 | 1 | 0.834 |
| CC(=O)OC[C@H]1O[C@@H](n2ncc(=O)[nH]c2=O)[C@H](OC(C)=O)[C@@H]1OC(C)=O [Azaribine] | 0.972 | 0.956 | 1 | 1 |
| NC[C@H]1O[C@H](O[C@H]2[C@H](O)[C@@H](O[C@H]3O[C@H](CO)[C@@H](O)[C@H](N)[C@H]3O)[C@H](N)C[C@@H]2N)[C@H](N)[C@@H](O)[C@@H]1O [Kanamycin B] | 1.1 | 1.14 | 0.947 | 1.02 |
| C[C@@H](NCCCc1cccc(C(F)(F)F)c1)c1cccc2ccccc12 [Cinacalcet hydrochloride] | 1.01 | 1.02 | 1.01 | 0.996 |
| Nc1c(CC(=O)O)cccc1C(=O)c1ccc(Br)cc1 [Bromfenac] | 1.04 | 1.04 | 1.01 | 0.999 |
| CCC(=O)c1c(O)cc(O)cc1O [Flopropione] | 0.985 | 0.986 | 0.999 | 0.994 |
| Cc1ccc(C(=O)c2cc(O)c(O)c([N+](=O)[O-])c2)cc1 [Tolcapone] | 0.474 | 0.0123 (active) | 0.993 | 0.91 |
| CCOC(=O)C(C)(N)Cc1cc(I)c(Oc2cc(I)c(O)c(I)c2)c(I)c1 (centres undefined) [Etiroxate hydrochloride] | 0.415 | 0.571 | 1.01 | 1 |
| C[C@H](NCc1ccc(OCc2cccc(F)c2)cc1)C(N)=O [Safinamide] | 1.02 | 1.01 | 0.986 | 1 |
| C[C@]12CCC3=C4CCC(=O)C=C4CC[C@H]3[C@@H]1CC[C@@]2(O)CC#N [Dienogest] | 1.03 | 1.04 | 1.02 | 1.02 |
| CCOc1ccc(NC(=O)CC(C)O)cc1 (centres undefined) [Bucetin] | 0.981 | 0.981 | 1 | 0.992 |
| CC1=C(C(=O)O)N2C(=O)[C@@H](NC(=O)[C@H](N)c3ccccc3)[C@H]2SC1 [Cephalexin monohydrate] | 1.04 | 1.04 | 0.999 | 0.968 |
| CN[C@@H]1CCc2[nH]c3ccc(C(N)=O)cc3c2C1 [Frovatriptan succinate] | 1.02 | 1.02 | 1 | 1 |
| CN(C)c1ccc2nc3ccc(=[N+](C)C)cc-3sc2c1 [Methylene blue] | 1 | 1.02 | 0.98 | 0.862 |
| Cc1cc2nc3ccc(=[N+](C)C)cc-3sc2cc1N [Tolonium chloride] | 0.996 | 1 | 0.981 | 0.987 |
| CCCNC(C)(C)C(=O)Nc1ccccc1C [Quatacaine] | 1.01 | 1.03 | 1 | 0.975 |
| N[C@@H](Cc1c[nH]c2ccccc12)C(=O)O [L-Tryptophan] | 1 | 1.03 | 0.994 | 0.989 |
| CCCCOC(=O)c1ccccc1Nc1cccc(C(F)(F)F)c1 [Ufenamate] | 1.02 | 0.978 | 0.998 | 0.992 |

| SMILES | growth AUC normalised to DMSO control [1] | growth AUC normalised to DMSO control [2] | growth AUC normalised to DMSO control [3] | growth AUC normalised to DMSO control [4] |
| --- | --- | --- | --- | --- |
| CN(C)C(=O)COC(=O)Cc1ccc(OC(=O)c2ccc(NC(=N)N)cc2)cc1 [Camostat mesylate] | 1.02 | 1.03 | 0.997 | 1 |
| CC1(C)S[C@@H]2[C@H](NC(=O)C(c3ccccc3)S(=O)(=O)O)C(=O)N2[C@H]1C(=O)O (some centres undefined) [Sulbenicillin sodium salt] | 0.00728 (active) | 0.00538 (active) | 0.116 | 0.00823 (active) |
| COc1ccnc(C[S+]([O-])c2nc3cc(OC(F)F)ccc3[nH]2)c1OC (centres undefined) [Pantoprazole sodium] | 0.991 | 0.998 | 1.01 | 0.937 |
| CC(C)(C)CC(C)(C)c1ccc(O)c(Cc2ccc(Cl)cc2Cl)c1 [Clofoctol] | 0.619 | 0.581 | 0.995 | 1.02 |
| CC(=O)N[C@@H](CCC(N)=O)C(=O)O [Acetyl-L-glutamine] | 0.995 | 1 | 0.998 | 0.999 |
| Brc1c(NC2=NCCN2)ccc2nccnc12 [Brimonidine L-tartrate] | 0.994 | 1.02 | 0.999 | 1.01 |
| CCCCNC(=N)NC(=N)N [Buformin] | 1.04 | 1.06 | 1.02 | 0.991 |
| C/C(=C\C(=O)OCCCCCCCCC(=O)O)C[C@@H]1OC[C@H](C[C@@H]2O[C@H]2[C@@H](C)[C@H](C)O)[C@@H](O)[C@H]1O [Mupirocin] | 1 | 1.04 | 0.403 | 0.0105 (active) |
| OCC(CO)N[C@H]1C[C@](O)(CO)[C@@H](O)[C@H](O)[C@H]1O [Voglibose] | 1.04 | 1.02 | 0.977 | 1.02 |
| Cc1nc2ccccc2n1Cc1ccc(Cl)cc1 [Chlormidazole] | 0.974 | 0.95 | 0.951 | 0.833 |
| Oc1ccc(C2CNCCc3c2cc(O)c(O)c3Cl)cc1 (centres undefined) [Fenoldopam] | 0.995 | 0.992 | 0.985 | 0.978 |
| CC(C)(C)NCC(O)CSc1nc(-c2ccc(C(N)=O)s2)cs1 (centres undefined) [Arotinolol hydrochloride] | 1.02 | 1 | 0.996 | 1.01 |
| N#Cc1cc(NC(=O)C(=O)O)c(Cl)c(NC(=O)C(=O)O)c1 [Lodoxamide] | 1 | 1.04 | 1 | 1.01 |
| CN(CCCN1c2ccccc2CCc2ccccc21)CC(=O)c1ccc(Cl)cc1 [Lofepramine] | 0.944 | 0.964 | 0.985 | 0.957 |
| Cc1ccc2c([nH]c(=O)c3c(=O)cc(C(=O)OCCC(C)C)oc32)c1C [Repirinast] | 0.94 | 0.943 | 1.01 | 0.924 |
| C[C@H]1[C@@H](O)O[C@@H]2O[C@@]3(C)CC[C@H]4[C@H](C)CC[C@@H]1[C@@]24OO3 [Artenimol] | 1.04 | 1.04 | 1 | 1 |
| CCOc1nc2cccc(C(=O)OCc3oc(=O)oc3C)c2n1Cc1ccc(-c2ccccc2-c2noc(=O)[nH]2)cc1 [Azilsartan medoxomil] | 0.988 | 0.962 | 1 | 0.998 |
| Nc1nc2[nH]cc(CCc3ccc(C(=O)N[C@@H](CCC(=O)O)C(=O)O)cc3)c2c(=O)[nH]1 [Pemetrexed disodium] | 1.07 | 1.04 | 1.01 | 0.999 |
| CC(C)c1nc(N(C)S(C)(=O)=O)nc(-c2ccc(F)cc2)c1/C=C/[C@@H](O)C[C@@H](O)CC(=O)O [Rosuvastatin] | 1.01 | 1.03 | 1.01 | 1.01 |
| COC(=O)C1=C(C)NC(C)=C(C(=O)O[C@H]2CCN(Cc3ccccc3)C2)[C@H]1c1cccc([N+](=O)[O-])c1 [Barnidipine Hydrochloride] | 1.1 | 1.11 | 0.998 | 0.961 |
| COc1cc(C(=O)NC2CCCNC2)cc(OC)c1OC (centres undefined) [Troxipide] | 1.07 | 1.1 | 0.998 | 0.995 |
| CC(C)Nc1ncccn1 [Isaxonine] | 0.976 | 0.953 | 0.999 | 1 |
| CCOc1ccccc1OCCN[C@H](C)Cc1ccc(OC)c(S(N)(=O)=O)c1 [(R)-Tamsulosin hydrochloride] | 0.997 | 1.01 | 1 | 0.965 |
| CN[C@@H]1[C@@H](O[C@H]2O[C@H](CO)[C@@H](N)[C@H](O)[C@H]2O)OC2C[C@@H](N)[C@@H](O[C@H]3[C@H](O)[C@@H](O)[C@H](N)C[C@@H]3N)OC2[C@@H]1O (some centres undefined) [Apramycin] | 1 | 0.998 | 1.01 | 0.996 |
| CCOC(=O)O[C@]1(C(=O)OCCl)CC[C@H]2[C@@H]3CCC4=CC(=O)C=C[C@]4(C)[C@H]3[C@@H](O)C[C@@]21C [Loteprednol etabonate] | 0.853 | 0.862 | 1.01 | 0.953 |
